Shown are actives, neighbours in structure and some others; about 7.4% of the full set was active somewhere.
Rab9 promoter act – activates the Rab9 promoter; Huh7 Rab9 promoter-luciferase reporter, luminescence, 24 h; Potency, µM (top dose mostly 9.22 µM), without a hit: at the highest dose activation, negative = inhibition, usual class: activators; 2.8% of 320,000 active; also: % of control where 0% means no effect; nearly all actives have a fitted effect of over 60% in size
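Stable Rab9-luc Huh7, 1500 cells/well, 2 h settle; cmpd in DMSO, 24 h, 37 °C/5% CO2; luciferase reagent 10 min RT; luminescence.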
FLuc modulator – inhibits or activates purified firefly luciferase, miR-21 counter-screen; purified FLuc, Km substrates, luminescence inhibition; AID 588342; 6.9% of 360,000 active; Potency, µM (highest dose often 57.5 µM), inactives show top-dose activity change, negative = inhibition, usual class: inhibitors;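 also: plate controls were vehicle for no effect and reference inhibitor for full effect; nearly all actives have a fitted effect of over 55% in size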
Target sequence (P08659 whole entry, looked up): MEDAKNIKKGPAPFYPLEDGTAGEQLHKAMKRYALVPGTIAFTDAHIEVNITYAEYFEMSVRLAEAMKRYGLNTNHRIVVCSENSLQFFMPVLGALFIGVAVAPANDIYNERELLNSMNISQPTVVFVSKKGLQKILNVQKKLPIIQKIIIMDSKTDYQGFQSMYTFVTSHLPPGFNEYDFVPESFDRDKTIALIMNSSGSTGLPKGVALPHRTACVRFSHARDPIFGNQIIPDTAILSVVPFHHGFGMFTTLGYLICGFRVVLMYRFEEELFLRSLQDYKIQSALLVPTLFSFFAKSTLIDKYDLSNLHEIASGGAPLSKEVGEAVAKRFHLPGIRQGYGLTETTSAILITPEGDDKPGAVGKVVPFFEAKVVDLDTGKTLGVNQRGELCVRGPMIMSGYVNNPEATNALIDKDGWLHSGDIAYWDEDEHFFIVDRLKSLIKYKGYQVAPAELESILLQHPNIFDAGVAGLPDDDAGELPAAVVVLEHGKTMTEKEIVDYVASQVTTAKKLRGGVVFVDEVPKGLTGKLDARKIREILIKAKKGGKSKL
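Purified P. pyralis luciferase, 10 nM final, with Km-level 10 uM D-luciferin and 10 uM ATP in 50 mM Tris acetate pH 7.5, 10 mM Mg acetate, 0.01% Tween-20, 0.05% BSA; 6-point qHTS titration about 60 µM downward; luminescence read.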
ELG1 genotox – inducers of genotoxicity in HEK293T ELG1-luciferase cells | 1.3% of 330,000 active | HEK293T ELG1-luciferase reporter, luminescence, 16 h | Potency, µM (highest dose often 46 µM), for inactives: top-dose activity change, positive = activation, most hits filed as activators; also: % of control where 0% means no effect; nearly all actives have a fitted effect of over 60% in size
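Cells (2,000/well) expressing the ELG1-luciferase fusion are dosed by pin tool and kept 16 hr at 37 °C, 5% CO2. Signal comes from ONE-Glo luciferase reagent after 30 min at room temperature.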
NPC1 prom act – NPC1 promoter activation. Huh7 NPC1 promoter luciferase reporter, 24 h. Potency, µM (series often up to 9.22 µM), without a hit: at the highest dose activation, hits mostly activators. 2.4% of 320,000 active. AID 485313; also: % of control where 0% means no effect; nearly all actives have a fitted effect of over 60% in size
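Huh7 cells stably carrying NPC1 promoter–luciferase, plated in Opti-MEM with 10% FBS for 2 h, were exposed to compound in DMSO for 24 h at 37 °C; luciferase reagent was added for 10 min and luminescence read.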
SMN2 splice enh – SMN2 splice variant enhancement; AID 1458; 2.8% of 210,000 active; HEK293 SMN2-luciferase splicing reporter, luminescence, 30-36 h; Potency, µM (top dose mostly 46.1 µM), inactives show at the top dose activity change, positive = activation, usual class: activators; also: % of control where 0% means no effect; nearly all actives have a fitted effect of over 55% in size
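HEK293 cells carry an SMN2 minigene-luciferase reporter in which exon 7 inclusion puts luciferase in frame. Cells were seeded at 2000 cells/well, attached for 10-12 hours, then exposed to compounds for 30-36 hours at 37C before ONE-Glo luminescence.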
* = called active by the depositor; ? = inconclusive; · = no result shown; [ ] = dose if it differs, or a comment. Calls follow the shape of the dose curve; as a rule, active = well fitted curve in the direction sought with a large enough effect; inconclusive = small, poorly fitted or top-dose-only effect, or another doubt; inactive = no such curve, though single readings can be large; an effect the other way counts as inactive or inconclusive. Potency is read from the fitted curve at half-maximal effect.

SMILES	Rab9 promoter act	FLuc modulator	ELG1 genotox	NPC1 prom act	SMN2 splice enh
Cc1cccc(NC(=O)CSc2nc3ccccc3o2)c1	0.89µM*	?	1.5µM*	1.4µM*	?
O=C(COC(=O)CCSc1ccccc1)Nc1cc(F)ccc1F	4%	-14%	2%	-1%	2%
CCN(CC)CCNC(=O)c1ccc(Sc2ccc(Cl)cc2)c(NC(C)=O)c1	-3%	-4%	-1%	-3%	-24%
Cc1cc(C)nc(Nc2n[nH]c(-c3ccc(N)cc3)n2)n1	3.5µM*	9.5µM*	7.3µM*	1.6µM*	?
Cc1ccccc1-c1noc(-c2ccc(O)cc2)n1	29%	4.8µM*	?	?	?
CCc1ccc(N2C(=O)CC(c3cc(OC)ccc3OC)C3=C2COC3=O)cc1 (stereo not drawn)	·	4%	·	·	-12%
Cc1ccc(C)c(N2CCN(c3ncnc4c3cnn4-c3ccccc3)CC2)c1	0%	-5%	-2%	2%	-18%
CCNC(=S)N/N=C/c1ccccc1[N+](=O)[O-]	1%	3%	0%	0%	12%
O=C(CSc1nncn1-c1ccccc1)Nc1ccc(F)cc1F	-2%	0%	0%	0%	·
O=C(O)CNC(=O)[C@@H](CS)Cc1ccccc1	·	·	·	·	6%[20.6 µM]
CCN(CC)C(=O)C1=C(C)Nc2nc3ccccc3n2C1c1cccc(Cl)c1 (stereo not drawn)	·	3%	·	·	-2%
CCOC(=O)c1sc(NC(=O)CSc2nccn2C)nc1C	?	?	21µM*	?	·
CCOCC(=O)Nc1c(C(=O)Nc2ccccc2OC)oc2ccccc12	?	-18%	10%	29%	-11%
COc1ccc(CNC(=O)c2cc3c(s2)CS(=O)C3)cc1 (stereo not drawn)	4%	2%	5%	1%	-12%
Cc1ccc(C(=O)CNc2ccc(C)c(Cl)c2)cc1	10%	?	?	13%	2%
Cc1cc(C(=O)COC(=O)c2ccc3c(c2)NC(=O)CS3)c(C)n1CC1CCCO1 (stereo not drawn)	-4%	15µM*	-1%	-5%	-13%
O=C(O)Cn1ncc2ccccc2c1=O	-4%	-2%	2%	-1%	·
C=C(C)C(=O)Nc1nnc(-c2cccs2)s1	-2%	17µM*	9%	0%	-3%
C=CCSc1nc(N)c2c(C)c(C)sc2n1	24%	12µM*	?	18%	-5%
Cc1ccc(C(=O)Nc2nnc(SCC(=O)N3CCCc4ccccc43)s2)cc1	0.32µM*	0.15µM*	?	?	?
N#C/C(=C\c1ccc(N2CCOCC2)o1)c1nc2ccccc2[nH]1	0.5µM*	0.43µM*	?	0.71µM*	0.56µM*
COc1ccc(NC(=O)CN2CCN(c3c(C)cccc3C)CC2)cc1	-1%	4%	-4%	-1%	·
Cc1cc(C)cc(NC(=O)c2ccc3oc(=O)c(S(=O)(=O)c4ccc(F)cc4)cc3c2)c1	·	0%	·	·	5%
O=C(Nc1cccc(Br)c1)c1cc2ccccc2o1	2.8µM*	2.4µM*	?	3.2µM*	·
COc1ccc(CCNC(=O)CCCn2c(=O)c3cccn3c3ccccc32)cc1OC	·	-1%	·	·	·
SMILES	Rab9 promoter act	FLuc modulator	ELG1 genotox	NPC1 prom act	SMN2 splice enh
O=c1[nH]c(/C=C/c2ccccc2F)nc2ccccc12	0.25µM*	0.76µM*	12µM*	?	·
COc1cccc(C(=O)NNC(=S)NC2CCCCC2)c1	2.2µM*	?	11%	?	?
N#Cc1ccc(N=c2ssnc2Cl)cc1	9%	15µM*	0%	9%	14%
O=S(=O)(Nc1cccc(-c2ccc3nncn3n2)c1)c1ccccc1F	1%	0%	?	15%	·
Cc1nc(N2CCN(c3ccccc3)CC2)nc2c1C(=O)CCC2	-5%	4%	-21%	0%	-13%
Cc1ccccc1Nc1cc(C)c2c(O)cccc2n1	-10%	19µM*	0%	-1%	-6%
CC[n+]1c(/C=C/c2ccc(OC(C)=O)c(OC)c2)ccc2ccccc21	-13%	19µM*	?	-23%	·
Cc1nc(S/C(=C/c2ccc(-c3cccc(Cl)c3)o2)C(=O)O)n[nH]1	4%	5.4µM*	-4%	0%	-23%
O=C(N/N=C\c1ccccn1)c1ccccc1O	13%	12µM*	?	0%	18%
COc1cc(/C=C2\SC(=N)N(c3ccc(F)cc3)C2=O)ccc1O	-8%	-5%	9%	1%	-20%
CC1=NN(C(N)=S)C(=O)C1N=Nc1ccc(Br)cc1 (stereo not drawn)	3.5µM*	6µM*	9.2µM*	2.2µM*	·
CC1CCCN(c2ncnc3c2cnn3-c2ccc(Cl)cc2)C1 (stereo not drawn)	-29%	0.095µM*	1%	-38%	·
O=C(Nc1ccc(Oc2cccc3ccccc23)cc1)c1ccco1	13%	24µM*	?	4%	-54%
COc1ccc(NC(=O)Nc2ccc(CC(=O)O)cc2)cc1	4%	13µM*	-2%	-2%	2%
Cc1ccc(OCC(=O)N2CCN(c3ccc([N+](=O)[O-])c(N4CCOCC4)c3)CC2)cc1	-4%	-2%	-1%	1%	4%
Cc1[nH]c2ccccc2c1/C=N/NC(=O)c1cc(C(C)(C)C)[nH]n1	0%	12µM*	-5%	14%	·
CC1Cc2ccccc2N1C(=O)CSc1nncn1C (stereo not drawn)	6%	-1%	1%	-2%	16%
CC1(C)CC(=O)C(C=Nc2ccc(Cl)cn2)=C(O)C1	0%	?	2%	-4%	-12%
Cn1c(=O)[nH]c2nnc(-c3ccc(Cl)c(Cl)c3)nc2c1=O	?	3.4µM*	?	0.71µM*	·
COc1cc(C(=O)NN2C(=O)NC3(CCC(C)CC3)C2=O)ccc1OC(F)F (stereo not drawn)	·	·	1%	·	·
COc1ccc2c(c1)CC/C(=C\C=C\c1ccccc1OC)C2=O	?	2.1µM*	9%	?	11µM*
O=C(NCCS(=O)(=O)N1CCN(c2ccccc2)CC1)c1cccs1	-2%	9%	0%	-3%	·
CN(Cc1ccco1)S(=O)(=O)c1nnc(NC(=O)c2cccc(Cl)c2)s1	25%	27µM*	-2%	29%	·
CCCCCCNC(=O)Nc1ccc(S(=O)(=O)Nc2ccc(CCNC[C@H](O)COc3ccc(O)cc3)cc2)cc1	·	·	·	·	-1%
Cc1ccc(-c2cc(C(=O)NNC(=O)c3csc(N4CCOCC4)n3)c3ccccc3n2)cc1	13%	13µM*	-7%	2%	·
CCC(CC)NC(=O)/C=C/c1ccccc1Cl	27%	?	16%	21%	?
COC(=O)c1sc(NC(=O)c2cc(-c3ccccc3)nc3ccccc23)c(C#N)c1C	-30%	?	-3%	-33%	-91%

From PubChem BioAssay
